Among the data in PubChem BioAssay (NCATS) are Potency values, retold here.

Each structure is given as a SMILES string. Records with an inconclusive call do not appear. Calls of active or inactive are those of the source. Calls follow the shape of the dose curve; as a rule, active = well fitted cell-killing curve with a large enough effect; inconclusive = small, poorly fitted or top-dose-only effect, or effect the other way; inactive = no such curve, though single readings can be large or run the other way.
Potency is read from the fitted curve at half-maximal effect.

The experiment can be described thus: Quantitative High-Throughput drug screen in 47 multiple myeloma cell lines against the NCATS MIPE library collection: KMS20_JCRB cell viability assay (AID 1918973). Also: nearly all actives have a fitted effect of over 45% in size. The note with it: CellTiter-Glo ATP, 48 h; series mostly up to 45.8 µM. The text has this: PI: Beverly A. Mock Ph.D.
Laboratory of Cancer Biology and Genetics,
Center for Cancer Research, National Cancer Institute,
National Institute of Health, Bethesda, Maryland
Drug resistance and disease progression are common in multiple myeloma (MM) patients, underscoring the need for new therapeutic combinations. […] We hypothesized that effective combinations would reduce MYC expression and enhance p16 activity. […] These preclinical data identify potentially useful drug combinations for evaluation in drug-resistant MM and reveal potential mechanisms of combined drug sensitivity.
Described herein is the primary MIPE qHTS used to cherrypick compounds. Validated compounds were then further tested for potential synergistic activiy.
[1] Peat TJ, Gaikwad SM, Dubois W, Gyabaah-Kessie N, Zhang S, Gorjifard S, Phyo Z, Andres M, Hughitt VK, Simpson RM, Miller MA, Girvin AT, Taylor A, Williams D, D'Antonio N, Zhang Y, Rajagopalan A, Flietner E, Wilson K, Zhang X, Shinn P, Klumpp-Thomas C, McKnight C, Itkin Z, Chen L, Kazandijian D, Zhang J, Michalowski AM, Simmons JK, Keats J, Thomas CJ, Mock BA. Drug combinations identified by high-throughput screening promote cell cycle transition and upregulate Smad pathways in myeloma. Cancer Lett. 2023 Aug 1;568:216284. doi: 10.1016/j.canlet.2023.216284. Epub 2023 Jun 24. PMID: 37356470; PMCID: PMC10408729.
SEQUENCE No. (e.g., 1, 2, 3, etc.); […] (e.g., Cells, Incubation, Reagent, etc.); VALUE and DESCRIPTION.
1; Cells; 5 uL; white, solid bottom 1536-well Greiner assay plate.
2; Compounds; 23 nL; Kalypsis pin tool (Wako USA) equipped with a 1536-well pin head to transfer to the assay plates.
3; Incubation; 48 hours; 37C incubation.
4; Reagent;5uL; CellTiter Glo (Promega).
5; Detector; 425V; Luminescence; Viewlux PerkinElmer.
NOTES (numbers refer to Sequence numbers above)
1. The cell-based screening methods employed in this study were like those previously published. Briefly, the corresponding myeloma cell lines were screened in 1,536-well plates with 500 cells, 5-uL per well for inhibition of cell viability (assessed by measuring ATP levels with CellTiterGlo).
2. NCATS MIPE 4.0 library of approved and investigational drugs were added using the Kalypsis pin tool. Wells treated with DMSO only for 100% viability and media only wells for 0% viability were used as controls.
3. The assay plates were covered and incubated for 48 hours in a 37C, 5% CO2 incubator with controlled humidity.
4. After 48 hours, CellTilter-GloTM luminescent substrate mix (Promega) reagent was added to the assay plate and plates we incubated for 5 min at room temperature.
5. Signal was measured as median relative luminescence units on a ViewLux (PerkinElmer) multiplate reader.
[1] Heske CM, Davis MI, Baumgart JT, Wilson K, Gormally MV, Chen L, Zhang X, Ceribelli M, Duveau DY, Guha R, Ferrer M, Arnaldez FI, Ji J, Tran HL, Zhang Y, Mendoza A, Helman LJ, Thomas CJ. Matrix Screen Identifies Synergistic Combination of PARP Inhibitors and Nicotinamide Phosphoribosyltransferase (NAMPT) Inhibitors in Ewing Sarcoma. Clin Cancer Res. 2017 Dec 1;23(23):7301-7311. doi: 10.1158/1078-0432.CCR-17-1121. Epub 2017 Sep 12. PMID: 28899971; PMCID: PMC6636827.
For orientation: Cellular ATP, detected with luciferase, serves as a proxy for viable cell number.
Turning to `C[C@]12COC(=O)C[C@@H]1CC[C@@H]1[C@H]2CC[C@@]2(C)[C@H]1CC[C@]2(C)O`, the Potency entry was “inactive”.

On to `C[C@@]12OC(=O)[C@]1([C@@H](O)[C@@H]1C=CCCC1)NC(=O)[C@H]2CCCl`, for which the Potency was 29.6 nM (active).

For the compound `O=c1[nH]c2ccccc2n1C1CCN(Cc2ccc(-c3[nH]c4cc5ncnc5cc4nc3-c3ccccc3)cc2)CC1`, the Potency is 2350 nM (active).

With `Cc1c(C(=O)c2cccc3ccccc23)c2cccc3c2n1[C@H](CN1CCOCC1)CO3`, the Potency was 18700 nM (active).

As for `O=[N+]([O-])c1ncc[nH]1`, the Potency result is “inactive”.

Turning to `C[C@H]1CCCC=CC2C[C@H](O)C[C@@H]2[C@H](O)C=CC(=O)O1` (stereo not given in full), the Potency result was “inactive”.

For `O=C(N[C@@H](COc1ccc2[nH]c(=O)[nH]c2c1)c1ccccc1)c1cccn(Cc2ccc(F)c(F)c2)c1=O`, the Potency was 18700 nM (active).

Consider `CC(C)[C@]12O[C@@H]1[C@@H]1O[C@]13[C@]1(O[C@H]1C[C@@H]1C4=C(CC[C@@]13C)C(=O)OC4)[C@H]2O`, for which the Potency entry was “inactive”.

`C#C[C@]1(O)C=C[C@@H]2[C@@H]3CCC4=CC(=O)CC[C@@H]4[C@H]3CC[C@@]21CC`: the Potency entry is “inactive”.

With `Cc1c(N)nc([C@H](CC(N)=O)NC[C@@H](N)C(N)=O)nc1C(=O)N[C@H](C(=O)N[C@@H](C)[C@H](O)[C@@H](C)C(=O)N[C@@H](C(=O)NCCc1nc(-c2nc(C(=O)NCCC[S+](C)C)cs2)cs1)[C@@H](C)O)C(O[C@H]1O[C@H](CO)[C@H](O)[C@@H](O)[C@@H]1O[C@H]1O[C@H](CO)[C@@H](O)[C@H](OC(N)=O)[C@H]1O)c1cnc[nH]1` (stereo not given in full), the Potency was 935 nM (active).

With `COC[C@H]1OC(=O)c2coc3c2[C@@]1(C)C1=C(C3=O)[C@@H]2CC[C@H](O)[C@@]2(C)C[C@@H]1OC(C)=O`, the Potency was 5260 nM (active).

Turning to `CC(O)=C(C#N)C(=O)Nc1cc(Br)ccc1Br`, the Potency was 6620 nM (active).

Consider `C[C@@H]1CC[C@@]2(OC1)O[C@H]1C[C@H]3[C@@H]4CC=C5C[C@@H](O[C@@H]6O[C@H](CO)[C@@H](O[C@@H]7O[C@@H](C)[C@H](O)[C@@H](O)[C@@H]7O)[C@H](O)[C@@H]6O[C@@H]6O[C@@H](C)[C@H](O)[C@@H](O)[C@@H]6O)CC[C@]5(C)[C@@H]4CC[C@]3(C)[C@@H]1[C@H]2C`, for which the Potency is 4180 nM (active).

Consider `CC[C@@H](C(N)=O)N1CCCC1=O`, for which the Potency entry is “inactive”.

Regarding `O=S(=O)(CC1CS1)c1ccc(Oc2ccccc2)cc1` (stereo not given), the Potency was 14800 nM (active).

As to `O=c1cccc2n1CC1CNC[C@H]2C1`, the Potency was 11800 nM (active).

For `Cc1nc(-c2ccc(-c3ccc(C(=O)N4CCc5cc6c(cc54)C4(CCN(C)CC4)CO6)cc3)c(C)c2)no1`, the Potency entry was “inactive”.

In the case of `CCN1CCN(C(=O)Cc2ccc(Nc3ncc(F)c(Nc4ccc(C(=O)Nc5ccccc5Cl)cc4)n3)cc2)CC1`, the Potency is 1180 nM (active).

Turning to `C[C@]12CC[C@H]3[C@@H](CCC4=CC(=O)CC[C@@]43C)[C@H]1CC[C@H]2O`, the Potency entry is “inactive”.

In the case of `N=c1c2c(-c3ccccc3)c(-c3ccccc3)n(Cc3ccccc3)c2ncn1C1CCC(O)CC1` (stereo not given), the Potency was 2640 nM (active).

Regarding `COc1cc([C@@H]2c3cc4c(cc3[C@@H](O)C3COC(=O)C32)OCO4)cc(OC)c1O` (stereo not given in full), the Potency is 66.2 nM (active).

Consider `COc1ccc(C(=O)c2c(C)n(CCN3CCOCC3)c3cc(I)ccc23)cc1`, for which the Potency is 5260 nM (active).

Regarding `Cc1ccccc1-n1c(Cn2ncc3c(N)ncnc32)nc2cccc(C)c2c1=O`, the Potency is 132 nM (active).

In the case of `CC1=C(O)C(=O)C=C2C1=CC=C1[C@@]2(C)CC[C@@]2(C)[C@@H]3C[C@](C)(C(=O)O)CC[C@]3(C)CC[C@]12C`, the Potency is 935 nM (active).

As to `C[C@@H]1O[C@@H](O[C@@H]2C=C3CC[C@@H]4[C@@H](CC[C@]5(C)[C@H](c6ccc(=O)oc6)CC[C@@]45O)[C@@]3(C)CC2)[C@H](O)[C@H](O)[C@H]1O`, the Potency was 18.7 nM (active).

On to `CC(N[C@H]1C[C@H]1c1ccccc1)c1ccc2c(c1)OCCO2` (stereo not given in full), for which the Potency was 1 nM (active).

On to `C=CCON=C(C[C@H]1O[C@@H]2O[C@]3(C)CC[C@@H]4[C@H](C)CC[C@@H]([C@H]1C)[C@@]24OO3)[C@H]1O[C@@H]2O[C@]3(C)CC[C@H]4[C@H](C)CC[C@@H]([C@@H]1C)[C@@]24OO3`, for which the Potency was 372 nM (active).

For the compound `CCc1c(C(=O)C(N)=O)c2c(OCC(=O)O)cccc2n1Cc1ccccc1`, the Potency entry was “inactive”.

`N#C[C@H](O[C@@H]1O[C@H](CO[C@@H]2O[C@H](CO)[C@H](O)[C@H](O)[C@H]2O)[C@H](O)[C@H](O)[C@H]1O)c1ccccc1`: the Potency was 18700 nM (active).

Take `CC(C)N[C@@H]1CCn2c(=O)[nH]c3cccc(c32)[C@@H]1O`: the Potency is 10500 nM (active).

In the case of `c1ccc(CCCN2CCN(CCOC(c3ccccc3)c3ccccc3)CC2)cc1`, the Potency is 13200 nM (active).

Turning to `CC(C)(C)c1cc(C=C(C#N)C#N)cc(Br)c1O`, the Potency was 13200 nM (active).

For `c1cc2c(cc1[C@H]1OC[C@H]3[C@H]1CO[C@H]3c1ccc3c(c1)OCO3)OCO2`, the Potency entry is “inactive”.

Turning to `C[C@]12Cc3cn[nH]c3C[C@@H]1CC[C@@H]1[C@H]2CC[C@@]2(C)[C@H]1CC[C@]2(C)O`, the Potency entry was “inactive”.

For `CC[C@@]1(O)C(=O)OCc2c1cc1n(c2=O)Cc2cc3ccccc3nc2-1`, the Potency is 209 nM (active).

Turning to `CC(C)N(CCNC(=O)CN1CCCC1=O)C(C)C`, the Potency entry is “inactive”.

As to `CN1[C@H]2CC(O)C[C@H]1[C@H]1O[C@H]12` (stereo not given in full), the Potency was 11800 nM (active).

For the compound `C#CC1(O)CCC2C3CCC4=CC(=O)CCC4(C)C3CCC21C` (stereo not given), the Potency entry was “inactive”.

Consider `COC1=CC(C)=C[C@@H](C)[C@@H](O)[C@@H](C)CC(C)=CC=C[C@H](OC)[C@H]([C@@H](C)[C@@H](O)[C@H](C)[C@@]2(O)C[C@@H](O)[C@H](C)[C@@H](C(C)C)O2)OC1=O`, for which the Potency was 1 nM (active).

Consider `COCC1(CO)C(=O)C2CCN1CC2` (stereo not given), for which the Potency was 296 nM (active).
